Several values for one entry are separate records, joined by “and”; a condition that tells them apart may be missing. Equal values may be shown once. More than one record can exist for a structure, and the calls need not agree. Activity calls are given as the source filed them. Rule for the calls: active = hit-call score of the fitted dose curve at least 0.9, where 1 is the maximum; inactive = score below 0.9.
Legend:
[1] = Tanguay_ZF_120hpf_MORT: Oregon State University Tanguay Lab 120 Hour Post-fertilization zebrafish Assay for Mortality (AID 2284399)
Method: (§1) Tanguay_ZF_120hpf is a whole embryo, multiplexed endpoint assay using zebrafish larvae exposed for 120 hours post fertilization on a 96-well plate.Tanguay_ZF_120hpf_MORT is one of one assay component(s) measured or calculated from the Tanguay_ZF_120hpf assay. It is designed to make measurements of zebrafish development as detected with brightfield microscopy of developing zebrafish embryos.Data from the assay component Tanguay_ZF_120hpf_MORT was analyzed into 1 assay endpoints. This assay endpoint, Tanguay_ZF_120hpf_MORT, was analyzed in the positive analysis fitting direction relative to DMSO as the negative control and baseline of activity. Using a type of viability reporter, gain-of-signal activity can be used to understand changes in developmentals as they relate to the whole embryo. To generalize the intended target to other relatable targets, this assay endpoint is annotated to the zebrafish development intended target family, where the subfamily is embryonic mortality.
(§2) Zebrafish husbandry: Tropical 5D wild-type adult zebrafish were housed in at an approximate density of 1000 per 100 gallon tank at the Sinnhuber Aquatic Research Laboratory, Oregon State University, Corvallis, OR. Each tank was kept at standard laboratory conditions of 28C on a 14-h light/10-h dark photoperiod in fish water consisting of reverse osmosis water supplemented with a commercially available salt (Instant Ocean). Spawning funnels were placed into the tanks the night prior, and embryos were collected and staged. To increase bioavailability, the chorion was enzymatically removed using pronase (63.6mg/ml, >/= 3.5U/mg, Sigma-Aldrich: P5147) at 4 hours post fertilization (hpf) using a custom automated dechorionator.Chemical exposures: Six hpf dechorionated embryos were placed 1 embryo per well in a 96-well plate prefilled with 90 ul of EM using automated embryo placement systems (AEPS). Ten microliters of each row of dilution plate 2 was added to 2 exposure plates. The final DMSO concentration used was 0.64% (vol/vol). Thirty-two embryos were also exposed to 5uM trimethyltin chloride (positive control). Plates were sealed to prevent evaporation and foil covered to reduce light exposure and kept in a 28C incubator. Embryos were statically exposed until 120 hpf. At 24 hpf, embryos were assessed for photomotor response using a custom photomotor response analysis tool (PRAT) and for developmental toxicity endpoints (MO24: mortality at 24 hpf, DP: developmental progression, SM: spontaneous movement, and NC: notochord distortion). At 120 hpf, locomotor activity was measured using Viewpoint Zebralab and assessed for 13 endpoints. Zebrafish acquisition and analysis program (ZAAP), a custom program designed to inventory, acquire, and manage zebrafish data, was used to collect developmental endpoints as either present or absent (i.e., binary responses were recorded). If mortality occurred for an embryo (at either 24 or 120 hpf), the non-mortality endpoints were not measured.

[2] = Tanguay_ZF_120hpf_EDEM: Oregon State University Tanguay Lab 120 Hour Post-fertilization zebrafish Assay for Edema Malformation (AID 2284400)
Summary of the method: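 Edema recorded as a binary endpoint under brightfield at 120 hpf, excluding embryos that died. Exposure was static, sealed, 28C, from 6 hpf in dechorionated wild-type larvae, final DMSO 0.64%, DMSO as baseline.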

[3] = Tanguay_ZF_120hpf_MUSC: Oregon State University Tanguay Lab 120 Hour Post-fertilization zebrafish Assay for Muscle Malformation (AID 2284401)
Method: as §1, with “plate.Tanguay_ZF_120hpf_MUSC” for “plate.Tanguay_ZF_120hpf_MORT”, “Tanguay_ZF_120hpf_MUSC” for “Tanguay_ZF_120hpf_MORT”, “Tanguay_ZF_120hpf_MUSC,” for “Tanguay_ZF_120hpf_MORT,”, “morphology” for “viability”, “myogensis.” for “embryonic mortality.”
as §2

[4] = Tanguay_ZF_120hpf_BRN: Oregon State University Tanguay Lab 120 Hour Post-fertilization zebrafish Assay for Brain Region Malformation (AID 2284402)
Summary of the method: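 Binary brightfield scoring of brain malformation at 120 hpf in 5D wild-type larvae, chorion removed with pronase at 4 hpf. Static exposure began at 6 hpf, 28C, sealed plates, DMSO 0.64% (vol/vol) as vehicle baseline.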

[5] = Tanguay_ZF_120hpf_TCHR: Oregon State University Tanguay Lab 120 Hour Post-fertilization zebrafish Assay for Touch Responsive (AID 2284403)
Summary of the method: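 Binary touch-response calls are made at 120 hpf in 5D wild-type zebrafish larvae. These larvae were dechorionated with pronase and exposed singly from 6 hpf in sealed, dark plates at 28 °C with 0.64% DMSO final; dead embryos are excluded.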

[6] = Tanguay_ZF_120hpf_ANY: Oregon State University Tanguay Lab 120 Hour Post-fertilization zebrafish Assay for Any Mortality and Malformation (AID 2284404)
Summary of the method: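 Dechorionated Tropical 5D wild-type embryos, one per well from 6 hpf, static exposure in sealed, dark plates at 28C until 120 hpf, 0.64% DMSO final. Brightfield scoring of mortality and malformations as binary presence/absence, pooling 13 morphology endpoints.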

[7] = CCTE_Padilla_ZF_Score.Craniofacial: CCTE's 144 Hour Post-fertilization zebrafish Assay Score for Craniofacial Malformation, Padilla Lab (AID 2284405)
Summary of the method: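 Craniofacial defects were scored at 6 dpf by two blinded observers using stereomicroscopy. Exposure of wild-type embryos began at 6–8 hpf in sealed wells of 10% Hanks' solution at 26C, with chemical removed by rinsing at 5 dpf.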

[8] = CCTE_Padilla_ZF_Score.Edema: CCTE's 144 Hour Post-fertilization zebrafish Assay Score for Edema Malformation, Padilla Lab (AID 2284406)
Summary of the method: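 Edema scored at 6 dpf by two blinded observers under a stereo microscope, in single outbred wild-type larvae exposed from 6-8 hpf in sealed wells (Hanks', 26C, 14:10 h light) and chemical-free after a 5 dpf rinse.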

[9] = CCTE_Padilla_ZF_Score.Spine: CCTE's 144 Hour Post-fertilization zebrafish Assay Score for Spine Malformation, Padilla Lab (AID 2284407)
Summary of the method: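 Spine malformation scored at 6 dpf by two independent blinded observers under stereomicroscope, after static sealed exposure from 6–8 hpf at 26C in Hanks' solution with rinse on 5 dpf. Positive-direction fit against DMSO control.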

[10] = CCTE_Padilla_ZF_Score.Swim_bladder: CCTE's 144 Hour Post-fertilization zebrafish Assay Score for Swim Bladder Malformation, Padilla Lab (AID 2284408)
Method: CCTE_Padilla_ZF_Phenotype_Score is a whole embryo, multiplexed assay using zebrafish ova exposed for 144 hours post fertilization on a 96-well plate.CCTE_Padilla_ZF_Score.Swim_bladder is one of one assay component(s) measured or calculated from the CCTE_Padilla_ZF_Phenotype_Score assay. It is designed to make measurements of zebrafish development as detected with brightfield microscopy of developing zebrafish embryos.Data from the assay component CCTE_Padilla_ZF_Score.Swim_bladder was analyzed into 1 assay endpoints. This assay endpoint, CCTE_Padilla_ZF_Score.Swim_bladder, was analyzed in the positive analysis fitting direction relative to DMSO as the negative control and baseline of activity. Using a type of viability reporter, gain-of-signal activity can be used to understand changes in developmentals as they relate to the whole embryo. To generalize the intended target to other relatable targets, this assay endpoint is annotated to the zebrafish development intended target family, where the subfamily is swim bladder morphogenesis.
Zebrafish husbandry: Wild type adult zebrafish (Danio rerio; undefined outbred stock obtained from Aquatic Research Organisms, Hampton, NH, 03842) were housed in an AAALAC-approved animal facility at 28C with a 14:10 h light: dark cycle (lights on at 08:30 h). Adult fish (2-3 females per male; density = 15-20 adults per tank) were kept in one of several 9-liter (L) flow-through colony tanks (Aquaneering Inc., San Diego, CA). All adults in a colony tank were placed in a 2 L (static) breeding tank (Aquatic Habitats, Apopka, FL) one hour prior to light onset. Typically, adults from two to three colony tanks were mated on the same day. Two hours after light onset the adults were returned to the colony tank. All embryos were gathered from each breeder tank, pooled, and placed in a 28C water bath for 2 h, followed by two washes with 0.06% bleach (v/v) in 10% Hanks' Balanced Salt Solution (13.7 mM NaCl 0.54 mM KCl, 25 uM Na2HPO4, 130 uM CaCl2 100 um MgSO4 and 420 um NaHCO3,), hereafter referred to as Hanks' solution, for 5 min in order to remove any residual bacteria or fungi. Immediately following washing, the embryos were examined, and healthy embryos were separated from dead or unfertilized eggs and moved into fresh Hanks'. Chemical exposures: Zebrafish embryos were exposed in 96-well plates. Between 6- and 8-hours post fertilization (hpf), healthy embryos (with chorions) were transferred, one embryo per well, into 96 well (0.5 mL) microtiter plates (Cell Culture-Treated, Flat-Bottom Microplate 96 well [Corning Costar, Kennebunk, ME; Cat 09-761-145]) filled with 200 uL of Hanks' solution. A random number generator was used to assign the order in which the rows of embryos were plated in 96 well plates each week. After plating, the embryos were dosed with 0.8 uL of the chemical dosing solution then immediately sealed with AlumaSeal II (Excel Scientific Inc, Victorville, CA) to prevent volatilization of the chemicals, and then placed in a leakproof secondary container. These containers were placed in an incubator maintained on a 14:10 h light: dark cycle at 26C for rearing. On 5 dpf, live larvae were gently moved out of the plate with test chemicals and into a new 96 well mesh plate (Millipore Corp., Bedford, MA) with just the Hanks' solution. Once within the mesh well plate, the animals were rinsed with 400 uL of fresh Hanks' three times, and then the plates were covered with a non-adhesive material (Microseal A, BioRad, Hercules, CA), plate lid added, and then plate sides wrapped in Parafilm (PM992, Bermis Company, Neenah, WI), and returned to the incubator. […]

SMILES | outcome [1] | outcome [2] | outcome [3] | outcome [4] | outcome [5] | outcome [6] | outcome [7] | outcome [8] | outcome [9] | outcome [10] | AC50 [1] | AC50 [6] | AC50 [8] | AC50 [10] | AC50 [2] | AC50 [3] | AC50 [4] | AC50 [5] | AC50 [7]
O=C(O)C(F)(F)C(F)(F)C(F)(F)C(F)(F)C(F)(F)F | inactive | inactive | inactive | inactive | inactive | inactive | inactive | inactive | inactive | inactive |  |  |  |  |  |  |  |  | 
NS(=O)(=O)C(F)(F)C(F)(F)C(F)(F)C(F)(F)C(F)(F)C(F)(F)C(F)(F)C(F)(F)F |  | inactive | inactive | inactive | inactive |  | inactive |  | inactive |  | 5.51 µM (active) | 2.59 µM (active) | 0.582 µM (active) | 0.321 µM (active) |  |  |  |  | 
O=C(O)C(F)(F)C(F)(F)C(F)(F)C(F)(F)C(F)(F)C(F)(F)C(F)(F)C(F)(F)C(F)(F)F | inactive | inactive | inactive | inactive | inactive |  | inactive | inactive | inactive |  |  | 8.9 µM (active) |  | 11.5 µM (active) |  |  |  |  | 
O=S(=O)(O)C(F)(F)C(F)(F)C(F)(F)C(F)(F)F | inactive | inactive | inactive | inactive | inactive | inactive | inactive | inactive | inactive | inactive |  |  |  |  |  |  |  |  | 
O=S(=O)(O)C(F)(F)C(F)(F)C(F)(F)C(F)(F)C(F)(F)C(F)(F)F | inactive | inactive | inactive | inactive | inactive |  | inactive | inactive | inactive | inactive |  | 85.1 µM (active) and 71.3 µM (active) | 29.6 µM (active) | 38.9 µM (active) | 85.1 µM (active) | 84.8 µM (active) | 81.8 µM (active) | 84.8 µM (active) | 81.3 µM (active)
O=C(O)C(F)(F)C(F)(F)C(F)(F)C(F)(F)C(F)(F)C(F)(F)C(F)(F)C(F)(F)F | inactive | inactive | inactive | inactive | inactive | inactive | inactive |  | inactive |  |  |  | 30.6 µM (active) | 30 µM (active) |  |  |  |  | 
